# Paper PMC7862700, “An all-to-all approach to the identification of sequence-specific readers for epigenetic DNA modifications on cytosine”
# Experiments:
# Assay in all cases: DAPPL (digital affinity profiling via proximity ligation, sequencing); 10 mM Tris-HCl pH 7.5, 50 mM NaCl, 1 mM DTT, 4% glycerol, room temperature, 30 min; GST-TFs on glutathione beads, 16-mer random dsDNA library, 0.1% formaldehyde crosslink after washing; high values mean tight binding
# FEV = biological target: T1, FEV (Homo sapiens, UniProt Q99581 1-238); conditions: protein: recombinant; tags: N-terminal GST; dsDNA, one strand shown
# T1 sequence: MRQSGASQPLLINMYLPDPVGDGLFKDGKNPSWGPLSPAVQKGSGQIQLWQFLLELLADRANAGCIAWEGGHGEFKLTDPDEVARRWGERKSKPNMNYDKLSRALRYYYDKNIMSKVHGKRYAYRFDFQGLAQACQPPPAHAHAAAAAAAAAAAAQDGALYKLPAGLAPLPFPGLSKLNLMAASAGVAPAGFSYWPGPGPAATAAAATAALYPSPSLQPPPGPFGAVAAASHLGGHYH
# In short: (§1)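 Each value of binding signal is a hexamer's read frequency for a factor divided by the same hexamer's frequency in the tag-only sample. Barcoded, bead-captured GST fusions of human transcription factors made in yeast were pooled with that sample and incubated with 200 nmole of a random double-stranded 16-mer DNA library in Tris/NaCl/DTT/glycerol buffer at room temperature for 30 min. Washing, 0.1% formaldehyde crosslinking, proximity ligation, PCR and Illumina NextSeq500 sequencing followed.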
# ETV5 = ETV5 (Homo sapiens, UniProt P41161 1-510); conditions: protein: recombinant; tags: N-terminal GST; dsDNA, one strand shown
# Chain of ETV5 (P41161 whole entry): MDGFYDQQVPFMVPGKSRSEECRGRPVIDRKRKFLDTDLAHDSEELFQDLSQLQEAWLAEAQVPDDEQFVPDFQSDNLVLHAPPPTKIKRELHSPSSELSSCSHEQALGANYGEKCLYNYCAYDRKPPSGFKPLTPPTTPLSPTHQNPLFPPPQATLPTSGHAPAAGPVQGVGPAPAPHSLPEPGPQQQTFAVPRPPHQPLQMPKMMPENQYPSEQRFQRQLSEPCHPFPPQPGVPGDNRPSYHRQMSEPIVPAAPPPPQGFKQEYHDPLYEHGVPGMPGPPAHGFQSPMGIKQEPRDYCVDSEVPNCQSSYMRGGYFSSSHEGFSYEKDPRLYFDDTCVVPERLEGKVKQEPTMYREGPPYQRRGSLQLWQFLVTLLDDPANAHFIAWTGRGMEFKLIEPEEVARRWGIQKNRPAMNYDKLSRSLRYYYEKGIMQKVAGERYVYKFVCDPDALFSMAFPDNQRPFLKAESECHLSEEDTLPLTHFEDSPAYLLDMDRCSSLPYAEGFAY
# In short: as §1
# HSF1 = HSF1 (Homo sapiens, UniProt Q00613 1-529); conditions: protein: recombinant; tags: N-terminal GST; chain copies: 3; dsDNA, one strand shown
# Chain of HSF1 (Q00613 whole entry): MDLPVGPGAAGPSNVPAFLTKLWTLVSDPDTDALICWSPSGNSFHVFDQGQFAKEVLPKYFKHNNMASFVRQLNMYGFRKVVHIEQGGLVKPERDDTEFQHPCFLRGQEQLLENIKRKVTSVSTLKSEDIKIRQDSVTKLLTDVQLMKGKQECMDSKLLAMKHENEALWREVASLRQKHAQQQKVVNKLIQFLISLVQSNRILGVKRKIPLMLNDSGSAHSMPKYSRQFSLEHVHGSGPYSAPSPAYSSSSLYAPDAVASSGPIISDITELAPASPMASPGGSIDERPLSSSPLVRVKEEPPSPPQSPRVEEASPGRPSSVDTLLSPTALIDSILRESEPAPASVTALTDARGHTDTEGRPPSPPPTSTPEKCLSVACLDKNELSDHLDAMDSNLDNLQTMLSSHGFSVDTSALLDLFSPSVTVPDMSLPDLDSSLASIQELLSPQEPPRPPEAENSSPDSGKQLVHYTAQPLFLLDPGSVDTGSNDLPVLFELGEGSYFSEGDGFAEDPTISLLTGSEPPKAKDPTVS
# In short: as §1
# SPIC = biological target: T2, SPIC (Homo sapiens, UniProt Q8N5J4 1-248); conditions: protein: recombinant; tags: N-terminal GST; dsDNA, one strand shown
# T2 sequence: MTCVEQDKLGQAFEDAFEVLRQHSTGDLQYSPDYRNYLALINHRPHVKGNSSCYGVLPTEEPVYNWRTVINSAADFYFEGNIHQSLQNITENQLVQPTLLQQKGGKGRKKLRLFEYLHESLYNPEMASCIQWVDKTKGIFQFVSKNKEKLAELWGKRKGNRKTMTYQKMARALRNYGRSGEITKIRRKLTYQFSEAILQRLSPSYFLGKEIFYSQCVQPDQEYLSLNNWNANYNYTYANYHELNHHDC
# In short: as §1
# ELF4 = ELF4 (Homo sapiens, UniProt Q99607 1-663); conditions: protein: recombinant; tags: N-terminal GST; dsDNA, one strand shown
# Chain of ELF4 (Q99607 whole entry): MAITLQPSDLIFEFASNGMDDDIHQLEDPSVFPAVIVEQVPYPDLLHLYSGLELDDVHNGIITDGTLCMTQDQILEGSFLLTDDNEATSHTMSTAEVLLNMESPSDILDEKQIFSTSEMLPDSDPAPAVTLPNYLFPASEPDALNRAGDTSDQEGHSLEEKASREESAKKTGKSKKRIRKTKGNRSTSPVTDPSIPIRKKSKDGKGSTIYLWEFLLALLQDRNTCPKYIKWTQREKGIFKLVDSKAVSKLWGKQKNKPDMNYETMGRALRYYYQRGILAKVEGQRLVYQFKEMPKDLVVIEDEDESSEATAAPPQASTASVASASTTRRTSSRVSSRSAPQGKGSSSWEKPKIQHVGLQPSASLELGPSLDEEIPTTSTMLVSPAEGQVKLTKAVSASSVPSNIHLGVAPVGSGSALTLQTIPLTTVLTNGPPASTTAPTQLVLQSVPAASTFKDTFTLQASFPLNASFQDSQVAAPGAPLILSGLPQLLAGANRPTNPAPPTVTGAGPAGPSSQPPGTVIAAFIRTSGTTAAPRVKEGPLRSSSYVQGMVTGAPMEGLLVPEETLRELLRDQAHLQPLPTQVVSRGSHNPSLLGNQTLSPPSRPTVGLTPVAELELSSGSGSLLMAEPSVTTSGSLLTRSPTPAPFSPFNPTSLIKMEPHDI
# In short: as §1
# ELK4 = biological target: T3, ELK4 (Homo sapiens, UniProt P28324-2 1-405); conditions: protein: recombinant; tags: N-terminal GST; dsDNA, one strand shown
# T3 sequence: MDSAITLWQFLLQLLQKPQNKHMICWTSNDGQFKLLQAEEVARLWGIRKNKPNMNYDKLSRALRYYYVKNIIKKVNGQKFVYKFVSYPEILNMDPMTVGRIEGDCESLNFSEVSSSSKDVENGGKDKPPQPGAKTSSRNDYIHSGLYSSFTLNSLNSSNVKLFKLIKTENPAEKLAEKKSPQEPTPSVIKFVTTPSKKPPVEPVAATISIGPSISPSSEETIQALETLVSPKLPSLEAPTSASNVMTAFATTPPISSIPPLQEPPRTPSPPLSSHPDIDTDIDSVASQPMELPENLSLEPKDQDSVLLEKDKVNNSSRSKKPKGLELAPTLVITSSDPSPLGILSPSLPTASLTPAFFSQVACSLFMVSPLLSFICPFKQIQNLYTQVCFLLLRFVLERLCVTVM
# In short: as §1
# ETV2 = biological target: T4, ETV2 (Homo sapiens, UniProt O00321 1-342); conditions: protein: recombinant; tags: N-terminal GST; dsDNA, one strand shown
# T4 sequence: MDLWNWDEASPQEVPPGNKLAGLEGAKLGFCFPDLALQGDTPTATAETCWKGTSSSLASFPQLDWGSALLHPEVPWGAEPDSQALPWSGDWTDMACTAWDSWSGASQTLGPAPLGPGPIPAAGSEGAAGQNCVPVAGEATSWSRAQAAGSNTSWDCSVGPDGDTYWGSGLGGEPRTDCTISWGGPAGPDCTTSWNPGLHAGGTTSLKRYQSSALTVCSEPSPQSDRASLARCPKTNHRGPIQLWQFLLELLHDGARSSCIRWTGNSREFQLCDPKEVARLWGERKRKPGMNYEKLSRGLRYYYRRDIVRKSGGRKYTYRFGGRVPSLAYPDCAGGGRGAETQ
# In short: as §1
# ELF3 = biological target: T5, ELF3 (Homo sapiens, UniProt P78545 1-371); conditions: protein: recombinant; tags: N-terminal GST; dsDNA, one strand shown
# T5 sequence: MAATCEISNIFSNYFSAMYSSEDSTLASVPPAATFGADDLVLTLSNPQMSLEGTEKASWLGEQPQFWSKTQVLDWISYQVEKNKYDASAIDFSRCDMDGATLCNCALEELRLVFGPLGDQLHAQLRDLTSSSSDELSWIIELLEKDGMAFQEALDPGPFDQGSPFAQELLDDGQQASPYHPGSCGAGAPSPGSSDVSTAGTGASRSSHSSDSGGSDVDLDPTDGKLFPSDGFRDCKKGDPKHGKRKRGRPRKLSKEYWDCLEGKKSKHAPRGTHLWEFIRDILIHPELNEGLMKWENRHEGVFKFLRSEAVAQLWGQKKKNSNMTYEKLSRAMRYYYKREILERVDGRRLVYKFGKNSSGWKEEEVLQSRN
# In short: as §1
# CRX = CRX (Homo sapiens, UniProt O43186 1-299); conditions: protein: recombinant; tags: N-terminal GST; dsDNA, one strand shown
# Chain of CRX (O43186 whole entry): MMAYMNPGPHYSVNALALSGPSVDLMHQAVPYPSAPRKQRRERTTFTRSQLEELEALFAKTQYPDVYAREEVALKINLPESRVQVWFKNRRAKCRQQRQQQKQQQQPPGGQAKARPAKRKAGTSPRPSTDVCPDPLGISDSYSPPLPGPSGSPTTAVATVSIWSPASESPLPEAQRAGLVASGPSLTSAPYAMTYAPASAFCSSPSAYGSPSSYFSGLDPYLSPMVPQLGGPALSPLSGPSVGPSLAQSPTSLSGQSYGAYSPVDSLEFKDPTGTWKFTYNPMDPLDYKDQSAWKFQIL
# In short: as §1
# ETV1 = ETV1 (Homo sapiens, UniProt P50549 1-477); conditions: protein: recombinant; tags: N-terminal GST; dsDNA, one strand shown
# Chain of ETV1 (P50549 whole entry): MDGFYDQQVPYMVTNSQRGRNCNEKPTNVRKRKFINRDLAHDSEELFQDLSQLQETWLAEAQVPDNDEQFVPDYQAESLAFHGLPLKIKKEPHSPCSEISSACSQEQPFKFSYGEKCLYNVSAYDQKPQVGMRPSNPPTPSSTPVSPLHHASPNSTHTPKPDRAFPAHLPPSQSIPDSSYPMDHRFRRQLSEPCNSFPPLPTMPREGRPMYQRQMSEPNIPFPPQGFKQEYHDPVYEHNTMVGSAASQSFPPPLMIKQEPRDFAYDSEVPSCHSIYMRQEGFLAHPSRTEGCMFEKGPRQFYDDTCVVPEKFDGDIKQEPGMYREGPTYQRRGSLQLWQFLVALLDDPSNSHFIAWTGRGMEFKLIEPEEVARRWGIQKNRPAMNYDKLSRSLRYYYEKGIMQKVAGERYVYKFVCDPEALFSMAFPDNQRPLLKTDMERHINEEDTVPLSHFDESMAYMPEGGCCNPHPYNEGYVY
# In short: as §1
# ERF = biological target: T6, ERF (Homo sapiens, UniProt P50548 1-548); conditions: protein: recombinant; tags: N-terminal GST; dsDNA, one strand shown
# T6 sequence: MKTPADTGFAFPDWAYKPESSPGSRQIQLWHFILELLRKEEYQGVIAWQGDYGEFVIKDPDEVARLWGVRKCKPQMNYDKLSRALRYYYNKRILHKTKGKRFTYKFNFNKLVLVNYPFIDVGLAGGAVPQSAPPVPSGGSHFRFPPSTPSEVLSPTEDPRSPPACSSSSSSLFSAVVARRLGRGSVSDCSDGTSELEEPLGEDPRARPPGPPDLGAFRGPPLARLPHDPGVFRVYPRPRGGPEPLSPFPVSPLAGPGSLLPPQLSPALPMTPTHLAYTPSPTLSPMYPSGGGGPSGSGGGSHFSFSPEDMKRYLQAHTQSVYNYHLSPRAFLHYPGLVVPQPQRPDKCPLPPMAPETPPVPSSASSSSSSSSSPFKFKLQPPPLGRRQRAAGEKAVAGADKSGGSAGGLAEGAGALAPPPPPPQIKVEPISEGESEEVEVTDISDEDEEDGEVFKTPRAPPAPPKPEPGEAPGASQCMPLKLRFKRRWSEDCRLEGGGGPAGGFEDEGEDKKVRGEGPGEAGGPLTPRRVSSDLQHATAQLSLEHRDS
# In short: as §1
# ETV3L = biological target: T7, ETV3L (Homo sapiens, UniProt Q6ZN32 1-361); conditions: protein: recombinant; tags: N-terminal GST; dsDNA, one strand shown
# T7 sequence: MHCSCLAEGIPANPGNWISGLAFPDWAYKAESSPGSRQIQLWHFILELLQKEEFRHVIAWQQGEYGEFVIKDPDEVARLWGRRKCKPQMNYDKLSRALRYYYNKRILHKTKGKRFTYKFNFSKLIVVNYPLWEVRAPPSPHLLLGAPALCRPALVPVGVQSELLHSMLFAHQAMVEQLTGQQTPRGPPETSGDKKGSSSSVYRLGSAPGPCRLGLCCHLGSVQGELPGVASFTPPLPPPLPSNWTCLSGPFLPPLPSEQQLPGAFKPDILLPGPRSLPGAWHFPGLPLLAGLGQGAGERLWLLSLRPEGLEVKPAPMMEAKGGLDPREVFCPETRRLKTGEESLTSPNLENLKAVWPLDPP
# In short: as §1
# ETS2 = biological target: T8, ETS2 (Homo sapiens, UniProt P15036 1-469); conditions: protein: recombinant; tags: N-terminal GST; dsDNA, one strand shown
# T8 sequence: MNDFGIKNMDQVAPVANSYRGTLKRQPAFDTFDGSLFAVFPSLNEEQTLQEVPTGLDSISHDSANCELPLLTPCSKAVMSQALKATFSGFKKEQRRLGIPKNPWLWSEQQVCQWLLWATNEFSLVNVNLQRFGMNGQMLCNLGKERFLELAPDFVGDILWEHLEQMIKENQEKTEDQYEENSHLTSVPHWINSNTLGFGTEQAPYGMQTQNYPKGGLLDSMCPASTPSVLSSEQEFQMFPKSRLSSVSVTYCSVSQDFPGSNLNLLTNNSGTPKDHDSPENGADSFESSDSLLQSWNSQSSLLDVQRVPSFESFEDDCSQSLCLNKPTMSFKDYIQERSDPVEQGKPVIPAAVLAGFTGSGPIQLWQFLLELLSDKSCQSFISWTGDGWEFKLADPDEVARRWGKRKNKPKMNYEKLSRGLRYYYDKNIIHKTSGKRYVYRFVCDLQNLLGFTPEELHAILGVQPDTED
# In short: as §1
# SPDEF = biological target: T9, SPDEF (Homo sapiens, UniProt O95238 1-335); conditions: protein: recombinant; tags: N-terminal GST; dsDNA, one strand shown
# T9 sequence: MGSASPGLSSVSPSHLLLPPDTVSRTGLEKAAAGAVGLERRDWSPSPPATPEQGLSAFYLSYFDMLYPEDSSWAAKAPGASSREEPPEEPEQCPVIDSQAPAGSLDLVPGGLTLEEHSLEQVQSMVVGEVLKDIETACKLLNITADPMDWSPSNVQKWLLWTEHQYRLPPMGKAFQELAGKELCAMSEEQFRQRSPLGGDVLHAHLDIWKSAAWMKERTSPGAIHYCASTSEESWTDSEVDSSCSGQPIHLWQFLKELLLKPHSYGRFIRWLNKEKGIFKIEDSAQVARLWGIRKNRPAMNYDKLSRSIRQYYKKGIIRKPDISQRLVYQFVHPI
# In short: as §1
# ETV7 = biological target: T10, ETV7 (Homo sapiens, UniProt Q9Y603 1-341); conditions: protein: recombinant; tags: N-terminal GST; dsDNA, one strand shown
# T10 sequence: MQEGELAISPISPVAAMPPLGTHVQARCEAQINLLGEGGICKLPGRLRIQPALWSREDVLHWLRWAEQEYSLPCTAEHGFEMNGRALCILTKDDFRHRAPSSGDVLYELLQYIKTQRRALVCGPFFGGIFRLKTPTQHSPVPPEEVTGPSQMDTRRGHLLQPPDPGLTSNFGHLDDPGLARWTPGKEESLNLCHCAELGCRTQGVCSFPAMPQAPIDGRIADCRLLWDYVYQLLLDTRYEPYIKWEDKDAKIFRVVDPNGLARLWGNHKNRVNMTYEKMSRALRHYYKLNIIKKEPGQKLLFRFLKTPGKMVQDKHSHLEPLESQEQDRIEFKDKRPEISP
# In short: as §1
# ELF5 = biological target: T11, ELF5 (Homo sapiens, UniProt Q9UKW6-2 1-255); conditions: protein: recombinant; tags: N-terminal GST; dsDNA, one strand shown
# T11 sequence: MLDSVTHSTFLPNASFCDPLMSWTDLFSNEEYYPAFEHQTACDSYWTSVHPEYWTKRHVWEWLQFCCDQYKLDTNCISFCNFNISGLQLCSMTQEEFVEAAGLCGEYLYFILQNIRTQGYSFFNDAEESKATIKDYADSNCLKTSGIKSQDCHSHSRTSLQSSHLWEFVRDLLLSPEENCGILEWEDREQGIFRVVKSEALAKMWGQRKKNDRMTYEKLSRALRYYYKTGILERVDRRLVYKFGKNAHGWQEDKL
# In short: as §1
# ETV3 = biological target: T12, ETV3 (Homo sapiens, UniProt P41162-2 1-143); conditions: protein: recombinant; tags: N-terminal GST; dsDNA, one strand shown
# T12 sequence: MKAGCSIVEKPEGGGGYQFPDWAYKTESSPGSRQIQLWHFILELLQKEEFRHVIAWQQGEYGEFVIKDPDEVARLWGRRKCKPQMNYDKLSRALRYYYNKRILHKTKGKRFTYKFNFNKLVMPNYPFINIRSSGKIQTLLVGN
# In short: as §1
# ETV6 = ETV6 (Homo sapiens, UniProt P41212 1-452); conditions: protein: recombinant; tags: N-terminal GST; dsDNA, one strand shown
# Chain of ETV6 (P41212 whole entry): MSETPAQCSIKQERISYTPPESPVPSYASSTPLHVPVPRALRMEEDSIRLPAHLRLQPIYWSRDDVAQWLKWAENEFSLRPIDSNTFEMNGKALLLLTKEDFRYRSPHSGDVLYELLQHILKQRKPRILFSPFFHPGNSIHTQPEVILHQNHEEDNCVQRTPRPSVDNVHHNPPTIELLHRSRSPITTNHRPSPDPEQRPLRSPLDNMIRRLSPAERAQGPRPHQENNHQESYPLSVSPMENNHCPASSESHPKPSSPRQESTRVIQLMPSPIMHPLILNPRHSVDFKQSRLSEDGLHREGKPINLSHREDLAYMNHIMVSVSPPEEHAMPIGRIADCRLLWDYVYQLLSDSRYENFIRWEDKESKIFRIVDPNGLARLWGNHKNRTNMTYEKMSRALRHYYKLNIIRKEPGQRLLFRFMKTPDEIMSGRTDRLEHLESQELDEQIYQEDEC
# In short: as §1
sequence,measurement,setting,value
TGCTCT,binding signal,FEV,"1.37 fold enrichment (6-mer frequency, TF over GST control)"
same,binding signal,ETV5,"1.37 fold enrichment (6-mer frequency, TF over GST control)"
same,binding signal,HSF1,"1.3 fold enrichment (6-mer frequency, TF over GST control)"
same,binding signal,SPIC,"1.2 fold enrichment (6-mer frequency, TF over GST control)"
same,binding signal,ELF4,"1.36 fold enrichment (6-mer frequency, TF over GST control)"
same,binding signal,ELK4,"1.38 fold enrichment (6-mer frequency, TF over GST control)"
same,binding signal,ETV2,"1.47 fold enrichment (6-mer frequency, TF over GST control)"
same,binding signal,ELF3,"1.36 fold enrichment (6-mer frequency, TF over GST control)"
same,binding signal,CRX,"1.24 fold enrichment (6-mer frequency, TF over GST control)"
same,binding signal,ETV1,"1.33 fold enrichment (6-mer frequency, TF over GST control)"
same,binding signal,ERF,"1.35 fold enrichment (6-mer frequency, TF over GST control)"
same,binding signal,ETV3L,"1.37 fold enrichment (6-mer frequency, TF over GST control)"
same,binding signal,ETS2,"1.4 fold enrichment (6-mer frequency, TF over GST control)"
same,binding signal,SPDEF,"1.17 fold enrichment (6-mer frequency, TF over GST control)"
same,binding signal,ETV7,"1.24 fold enrichment (6-mer frequency, TF over GST control)"
same,binding signal,ELF5,"1.27 fold enrichment (6-mer frequency, TF over GST control)"
same,binding signal,ETV3,"1.29 fold enrichment (6-mer frequency, TF over GST control)"
same,binding signal,ETV6,"1.31 fold enrichment (6-mer frequency, TF over GST control)"
